Data on 40 molecules can be found in PubChem BioAssay (Tox21).

SMILES strings stand for the structures. Inconclusive results are not listed. A number with no mark means an inactive call. Calls of active or inactive are those of the source. Calls follow the shape of the full dose curve.
% is scaled to controls: 0 for no effect and ±100 for the full control effect; potency is read from the fitted curve at half-maximal effect.

Chain of Retinoic acid receptor RXR-alpha (Homo sapiens) (P19793 whole entry, looked up): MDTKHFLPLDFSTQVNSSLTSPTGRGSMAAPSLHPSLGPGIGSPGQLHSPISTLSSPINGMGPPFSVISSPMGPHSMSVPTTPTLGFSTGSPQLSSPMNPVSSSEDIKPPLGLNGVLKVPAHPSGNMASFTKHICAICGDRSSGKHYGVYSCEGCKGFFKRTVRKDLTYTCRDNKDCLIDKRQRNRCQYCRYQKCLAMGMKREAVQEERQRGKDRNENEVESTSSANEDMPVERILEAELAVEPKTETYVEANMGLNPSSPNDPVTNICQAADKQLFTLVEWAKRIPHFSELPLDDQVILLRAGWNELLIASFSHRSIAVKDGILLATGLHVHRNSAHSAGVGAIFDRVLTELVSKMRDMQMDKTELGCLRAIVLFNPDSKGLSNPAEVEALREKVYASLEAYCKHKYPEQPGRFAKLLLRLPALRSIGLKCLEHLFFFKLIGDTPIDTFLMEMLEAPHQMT

The target of the test is Retinoic acid receptor RXR-alpha (Homo sapiens) (UniProt P19793). As to the kind of experiment: qHTS assay to identify small molecule agonists of the RXR signaling pathway (AID 1159527). Also: nearly all actives have a fitted effect of over 35% in size. The conditions noted are these: HEK293T RXRa-UAS-bla, beta-lactamase ratio, 16 h; series mostly up to 76.8 µM; activation: at the top concentration. From the text:
U.S. Tox21 Program National Center for Advancing Translational Sciences [NCATS] NIH Chemical Genomics Center [NCGC] U.S. Environmental Protection Agency [EPA] National Institutes of Environmental Health Sciences [NIEHS] National Toxicology Program [NTP] U.S. Food and Drug Administration [FDA] Tox21 Assay Overview: The Retinoid X receptor (RXR), a nuclear hormone receptor expressed in liver, spleen, placenta, epidermis, central nervous system. These receptors are able to form homo and heterodimers with other nuclear receptors and due to this heterodimerizing ability, RXR functions as master regulators producing diverse physiological effects. Three subtypes of RXR exist; alpha, beta and gamma. Retinoid X receptor alpha (RXR-alpha) has potential roles in metabolic signaling pathways, skin alopecia, dermal cysts, cardiac development, insulin sensitization etc. Therefore screening environmental chemicals on RXR-alpha signaling can be used for the studies focused on such therapeutic applications. For quantification of RXR-alpha ligands signaling, GeneBLAzer RXR alpha-UAS-bla HEK 293T (Life Technologies, Carlsbad, CA) cells containing a beta-lactamase reporter-gene under control of Retinoid X receptor-alpha response element were used to screen Tox21 10K library.
Tox21 Assay Protocol Summary: RXR-alpha HEK 293T cells were dispensed at 2,000 cells/6 uL of assay medium containing 2% charcoal-stripped FBS using a Multidrop Combi (ThermoFisher Scientific, Waltham, MA) dispenser. The assay was performed in black wall/clear-bottom 1536-well plates (Greiner Bio-One North America Inc. Monroe, NC). 9-cis retinoic acid was used as a positive control in the agonist mode screen. After the assay plates were incubated at 37 C and 5% CO2 for 5 hr, 23 nL of compounds dissolved in DMSO, positive controls or DMSO only were transferred to the assay plate by a Pintool station (Kalypsys, San Diego, CA). The assay plates were incubated at 37 C and 5% CO2 for 16 hr. One uL of LiveBLAzer B/G FRET substrate (Life Technologies) was added using a Flying Reagent Dispenser (Aurora Discovery, San Diego, CA) and the plates were incubated at room temperature for 2 hr. Fluorescence intensity (405 nm excitation, 460/530 nm emission) was measured using an Envision plate reader (PerkinElmer, Shelton, CT).
Consider `COCc1cnc(C2=NC(C)(C(C)C)C(=O)N2)c(C(=O)O)c1` (stereo not given), for which the “activation” value is 12.6%. Same read-out and setting: next, `O=C([O-])c1ccccn1.O=C([O-])c1ccccn1.O=C([O-])c1ccccn1.[Cr+3]`: 8.43%. Same read-out and setting: next, `Nc1c(Br)cc(Br)c2c1C(=O)c1ccccc1C2=O`: 1.05% [at 15.8 µM]. Turning to `O=C(CCl)CCl`, the Potency entry was “inactive”.

As for `CCC1(CCC(C)C)C(=O)NC(=O)NC1=O`, the “activation” value is 3.43%. Still for that read-out and setting: next, `O=C(O)C(O)C(O)C(=O)O` (stereo not given): 11.5%; `NC(=S)c1c(Cl)cccc1Cl`: 2.78%.

Take `CCc1cnc(C2=NC(C)(C(C)C)C(=O)N2)c(C(=O)O)c1` (stereo not given): the “activation” value was 11.4%. On to `COc1cc(C[C@@H](C)N)c(OC)cc1Br`, for which the “activation” value was -15.1%.

For `O=S(=O)(c1ccccc1)c1ccccc1`, the “activation” value is 7.8%. As to `COC1CC(=C(c2cccs2)c2cccs2)C[N+](C)(C)C1` (stereo not given), the “activation” value is -17.7% [at 35.3 µM]. Same read-out and setting: next, `CCC1(CC)C(=O)NC(=O)NC1=O`: 12.4% [at 35.3 µM]; `CC(C)(C#N)C(C)(C)C#N`: 6.65%. Still for that read-out and setting: next, `C1CS1`: 1.22%; `COc1cc(CC#N)cc(OC)c1OC`: 3.67% [at 35.3 µM]; `CCCCCl`: 12.5%.

On to `CCCCC(CC)COC(=O)c1c(Br)c(Br)c(Br)c(Br)c1C(=O)OCC(CC)CCCC` (stereo not given), for which the “activation” value was 7.23% [at 35.3 µM].

`OCCCl`: the Potency is 19.5 µM (active).

On to `CCOP(=O)(O)C(N)=O`, for which the “activation” value was -10.6%. Same read-out and setting: next, `CCCC1CCCCN1` (stereo not given): 1.08% [at 35.3 µM]. Regarding `CC1(C)[C@H](C(=O)O[C@H](C#N)c2cccc(Oc3ccccc3)c2)[C@@H]1C=C(Br)Br`, the Potency result was “inactive”. With `C=CCOC(=O)C(C)(C)OC(=O)c1cc(-n2c(=O)cc(C(F)(F)F)n(C)c2=O)ccc1Cl`, the “activation” value was -12.7%. Regarding `O=C(O)c1cc(Cl)ccc1Cl`, the “activation” value was 10.5%. Same read-out and setting: next, `Cc1ccc2c(C)cccc2c1`: -2.08%.

As to `O=C(O)c1ccc(=O)[nH]c1`, the “activation” value is 8.5% [at 35.3 µM]. Still for that read-out and setting: next, `Cc1cccc(C)c1NC1=NCCCS1`: 2.9% [at 35.3 µM]; `CCCCCCCCCCCCCCCl`: 0.217%; `Nc1ccccc1C(=O)OCC(O)CO` (stereo not given): -0.219% [at 35.3 µM]. On the same count and under the same terms, next, `SCc1ccccc1`: -7.08%; `CNC(=O)Oc1cccc(N=CN(C)C)c1`: -13.9%; `CN1CC[C@]23c4c5ccc(O)c4O[C@H]2[C@@H](O)C=C[C@H]3[C@H]1C5`: 4.29%. As to `CCC(=O)O[C@@H]1C=C2CCC3C(CCC4(C)C3CC[C@@H]4OC(=O)CC)C2CC1` (stereo not given in full), the “activation” value was -17.9% [at 35.3 µM]. On the same count and under the same terms, next, `CN(C)C(=O)Nc1cccc(OC(=O)NC(C)(C)C)c1`: -8.43%.

In the case of `C[Si](Cn1cncn1)(c1ccc(F)cc1)c1ccc(F)cc1`, the “activation” value is -28.5%. Same read-out and setting: next, `CN(C1CCCCC1)C1CCCCC1`: 2.37%; `CC(=O)OC(c1ccccc1)C(Cl)(Cl)Cl` (stereo not given): -10.9%; `C[N+]1(CCF)[C@@H]2CC[C@H]1CC(OC(=O)C(O)(c1ccccc1)c1ccccc1)C2` (stereo not given in full): 4.03% [at 35.3 µM]. Same read-out and setting: next, `CC(Cc1ccccc1)NCc1ccccc1Cl` (stereo not given): -8.14% [at 35.3 µM]; `CCOC(=O)NC(O)C(Cl)(Cl)Cl` (stereo not given): 0.597% [at 35.3 µM]; `NNCCO`: 16.2%.
